Source: the supplement of paper PMC6555819

Key:
Assay in all cases: PBM binding z-score (relative to random genomic background probes); higher = stronger binding; sequences stand for … in GC…GCGATTGACAGCGTAGAATGAAGG
[1] = system: PPARg:RXRa DBDmut IVT, anti-RXR (DBD mutation: RXRa K156A/R161A, NR concentration 270 nM, RXRa partner concentration 90 nM)
Method in brief: (§1)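 Random background probes are the reference for binding z-scores. These scores derive from regression-normalized fluorescence on custom Agilent 4×180K protein-binding microarrays incubated 1 h with ligand-free nuclear receptor dimers. Binding was detected with antibodies against each partner (one per run).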

[2] = system: PPARg:RXRa IVT, anti-PPARg (NR concentration 270 nM, RXRa partner concentration 90 nM)
Method in brief: as §1

[3] = system: PPARg DBDmut:RXRa IVT, anti-PPARg (DBD mutation: PPARg1 K132A/R137A, NR concentration 270 nM, RXRa partner concentration 90 nM)
Method in brief: as §1

[4] = system: PPARg DBDmut IVT, anti-PPARg (DBD mutation: PPARg1 K132A/R137A, NR concentration 270 nM)
Method in brief: as §1

[5] = system: PPARg homodimer (NR concentration 180 nM)
Method in brief: as §1

[6] = system: PXR:RXRa (NR concentration 270 nM, RXRa partner concentration 90 nM)
Method in brief: as §1

[7] = system: PXR homodimer (NR concentration 270 nM)
Method in brief: as §1

[8] = system: RARa:RXR (NR concentration 270 nM, RXRa partner concentration 90 nM)
Method in brief: as §1

[9] = system: RARa homodimer (NR concentration 270 nM)
Method in brief: as §1

[10] = system: RARb:RXRa (NR concentration 270 nM, RXRa partner concentration 90 nM)
Method in brief: as §1

[11] = system: RARb homodimer (NR concentration 270 nM)
Method in brief: as §1

[12] = system: RARg:RXRa (NR concentration 270 nM, RXRa partner concentration 90 nM)
Method in brief: as §1

[13] = system: RARg homodimer (NR concentration 270 nM)
Method in brief: as §1

[14] = system: RXRa DBDmut IVT, anti-RXR (DBD mutation: RXRa K156A/R161A, NR concentration 90 nM)
Method in brief: as §1

[15] = system: RXRa homodimer (NR concentration 180 nM)
Method in brief: as §1

[16] = system: THRa:RXRa (NR concentration 90 nM, RXRa partner concentration 90 nM)
Method in brief: as §1

[17] = system: THRa homodimer (NR concentration 90 nM)
Method in brief: as §1

[18] = system: VDR:RXRa (NR concentration 270 nM, RXRa partner concentration 90 nM)
Method in brief: as §1

[19] = system: VDR homodimer (NR concentration 270 nM)
Method in brief: as §1

Sequence	PBM binding z-score [1]	PBM binding z-score [2]	PBM binding z-score [3]	PBM binding z-score [4]	PBM binding z-score [5]	PBM binding z-score [6]	PBM binding z-score [7]	PBM binding z-score [8]	PBM binding z-score [9]	PBM binding z-score [10]	PBM binding z-score [11]	PBM binding z-score [12]	PBM binding z-score [13]	PBM binding z-score [14]	PBM binding z-score [15]	PBM binding z-score [16]	PBM binding z-score [17]	PBM binding z-score [18]	PBM binding z-score [19]
ACTTACGAGTCAACGAGGTTATAGCACGCGTATA	-0.235	0.267	1.03	0.64	0.175	1.51	0.513	1.68	-0.00172	0.738	0.874	1.07	0.785	0.637	1.59	2.04	0.474	4.89	0.877
GGAACGAGGGCATTCGGGTTGATAGCATGGCGAT	2.77	2.27	0.359	-0.376	0.523	3.69	2.77	0.733	-0.569	1.86	0.654	1.05	1.55	3.18	0.826	2.68	0.0871	4.61	4.11
GCTAGCAAGCCATTTGGGTCACTCAATGACGGGC	0.501	1.28	-0.713	-0.878	-0.494	0.0188	-0.796	0.479	-0.835	0.979	1.36	0.373	0.621	-0.364	0.56	1.51	0.353	-0.0244	-0.322
GCAGACAGGTGAAACGCAGGTAACTTAGGGTGGC	1.09	0.626	-0.0838	-0.922	-0.576	-0.333	-0.519	0.279	-0.246	0.798	0.119	0.872	0.154	-0.334	0.754	1.55	-0.353	-0.477	-0.61
TCTGCTAGGCCAGTTGGTCAGCTAACGAGCTGCC	0.789	0.538	-0.123	-0.684	-2.67	-0.743	-1.82	-0.933	-1.48	0.442	-0.0493	-0.411	-0.212	-0.198	-0.79	-0.845	-1.4	-0.797	-1.5
CCTCGGAGGACAACAGGAGGACAGAGCTGCCAGA	-0.583	-0.273	-0.847	-1.93	-0.324	-0.247	-0.0933	-0.0397	-0.0805	1.09	1.1	1.11	1.41	-0.107	0.167	1.61	0.577	-0.461	0.157
TAGCCTAGGTCAGATCCGGCCAGTATACGCTATA	0.634	1.52	0.095	-0.353	0.289	1.09	-0.796	1.12	-0.924	3.17	2.26	2.41	3.5	-0.288	1.41	3.4	0.0339	0.403	-0.271
CGTCCAAGGTGAATGCTAGGTCAGTGAAAGCATT	2.03	2.41	-0.677	-0.549	0.968	0.776	-0.645	1.8	-0.245	2.42	2.81	3.71	1.91	-0.198	1.02	3.27	1.59	0.559	-0.00133
